{"source": "PubChem BioAssay (EPA / NIEHS)", "note": "Records with an inconclusive call do not appear. Calls of active or inactive are those of the source. How the source made its calls: active means hit-call score of the fitted dose curve at least 0.9, where 1 is the maximum; inconclusive means response in the unintended direction; inactive means score below 0.9.", "data": [{"read-out": "sulfotransferase (SULT2A), SULT2A1 (gene 6822)", "experiment": "CLD_SULT2A_24hr: CellzDirect (CLD) Gene Expression Assay for sulfotransferase (SULT2A) at 24 hours (AID 2283694);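 on AC50: potency for increased SULT2A1 mRNA level as induction over DMSO baseline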", "method": "CLD_24hr is a cell-based, multiplexed-readout assay that uses hepatocyte, a human liver primary cell, with measurements taken at 24 hours after chemical dosing in a 96-well plate.CLD_SULT2A_24hr is one of 16 assay component(s) measured or calculated from the CLD_24hr assay. It is designed to make measurements of mRNA induction, a form of inducible reporter, as detected with chemiluminescence signals by Quantitative Nuclease Protection Assay (qNPA) technology.Data from the assay component CLD_SULT2A_24hr was analyzed at the endpoint, CLD_SULT2A_24hr, in the positive analysis fitting direction relative to DMSO as the negative control and baseline of activity. Using a type of inducible reporter, gain-of-signal activity can be used to understand changes in the reporter gene as they relate to the gene SULT2A1. Furthermore, this assay endpoint can be referred to as a primary readout. To generalize the intended target to other relatable targets, this assay endpoint is annotated to the transferase intended target family, where subfamily is sulfotransferase.\nHuman hepatocyte cultures were treated daily for two consecutive days with fresh dosing solutions containing appropriate concentrations of the 320 ToxCast chemicals (chemical identities were blinded to CellzDirect and other ToxCast collaborators), vehicle control (0.2% DMSO), and positive control inducers as summarized in Table 1. Due to the large number of treatment groups and chemicals examined, the ToxCast chemicals were divided into two groups (spanning two independent cultures of hepatocytes from separate donor preparations (Hu778: ToxCast plates 1 and 2; Hu776: ToxCast plates 3 and 4). Each preparation of human hepatocyte cultures was treated with respective vehicle control, medium only control, set of six positive controls/reference chemicals for the five hepatic receptor pathways, and a subset of eight of the ToxCast chemicals (indoxacarb, pyrithiobac-sodium, norflurazon, cyhalofop-butyl, methomyl, thiram, acetochlor, and propiconazole). These replicate data, coupled with internal replicates designed within the blinded ToxCast chemical library, provided additional data to evaluate interindividual differences between hepatocyte preparations and their potential impact on chemical profiles.Cell morphology and integrity were evaluated using phase-contrast microscopy as an indicator of hepatocyte cell health (Tyson & Green, 1987). Cultures for each treatment group (i.e., media, vehicle [0.2% DMSO], positive control inducers [multiple concentrations], and the ToxCast chemicals [multiple concentrations]) were observed and cell morphology was assessed relative to vehicle control cultures at each harvest time point (0, 6, 24, or 48 h). […] Images were evaluated at the conclusion of the study to assess changes in cell integrity and account for the effects of chemical exposure on uncharacteristic changes in concentration-dependent gene expression profiles. The results from these determinations of apparent cytotoxicity were annotated (yes/no) alongside the corresponding qNPA data for reference.At the conclusion of each treatment period, hepatocyte cultures (96-well) were washed with 1 volume of HBSS, lysed by addition of 25 ul ArrayPlate lysis buffer (HTG, Tucson, AZ), and 70 ul/well of Denaturation Oil, denatured by incubation at 95C for 10 min, and frozen at approximately -70C until analysis by nuclease protection assay (qNPA) (Roberts et al., 2007). For qNPA analysis, cell lysates were thawed at 50C for approximately 30 min, qNPA probes were added, and samples were incubated at 95C for 10 min to begin the detection process by denaturing the target RNA, dissociating the duplexes and secondary structure hybridization. At the conclusion of the hybridization period, S1 nuclease reagent was added to each sample to digest all nonprotected nucleotides at 50C for 60-90 min. […]", "values": [{"smiles": "COC(=O)c1c(C(F)F)nc(C(F)(F)F)c(C2=NCCS2)c1CC(C)C", "AC50": "20 µM (active)"}, {"smiles": "CCCN(CC)CC1COC2(CCC(C(C)(C)C)CC2)O1", "note": "(stereo not given)", "AC50": "3.97 µM (active)"}, {"smiles": "CC1(C)CON(Cc2ccccc2Cl)C1=O", "outcome": "inactive"}, {"smiles": "COCC(C)N(C(=O)CCl)c1c(C)csc1C", "note": "(stereo not given)", "outcome": "inactive"}, {"smiles": "Cc1nc(N(C)C)nc(OC(=O)N(C)C)c1C", "outcome": "inactive"}, {"smiles": "CCOP(=S)(OCC)Oc1nc(Cl)n(C(C)C)n1", "outcome": "inactive"}, {"smiles": "COP(=S)(OC)SCn1nnc2ccccc2c1=O", "outcome": "inactive"}, {"smiles": "COc1cc(Cl)c(OC)cc1Cl", "outcome": "inactive"}, {"smiles": "O=C(Nc1ccccc1-c1ccc(Cl)cc1)c1cccnc1Cl", "outcome": "inactive"}, {"smiles": "CCCCC(O)(Cn1cncn1)c1ccc(Cl)cc1Cl", "note": "(stereo not given)", "outcome": "inactive"}, {"smiles": "CCN(CC)c1nc(C)cc(OP(=S)(OC)OC)n1", "outcome": "inactive"}, {"smiles": "CC(C)NC(=O)N1CC(=O)N(c2cc(Cl)cc(Cl)c2)C1=O", "outcome": "inactive"}, {"smiles": "CCSC(=O)N1CCCCCC1", "outcome": "inactive"}, {"smiles": "Cc1cc(C)nc(Nc2ccccc2)n1", "outcome": "inactive"}, {"smiles": "COc1cc(OC)nc(NC(=O)NS(=O)(=O)c2ncccc2OCC(F)(F)F)n1", "outcome": "inactive"}, {"smiles": "CCNP(=S)(OC)O/C(C)=C/C(=O)OC(C)C", "note": "(stereo not given)", "outcome": "inactive"}, {"smiles": "CCOP(=O)(OCC)Oc1nc(Cl)c(Cl)cc1Cl", "outcome": "inactive"}, {"smiles": "CCOc1nc(F)cc2nc(S(=O)(=O)Nc3c(Cl)cccc3Cl)nn12", "AC50": "5.51 µM (active)"}, {"smiles": "CC(C)Oc1cccc(NC(=O)c2ccccc2C(F)(F)F)c1", "outcome": "inactive"}, {"smiles": "CC(C)(C)C(=O)C(Oc1ccc(Cl)cc1)n1cncn1", "note": "(stereo not given)", "outcome": "inactive"}, {"smiles": "CS(=O)(=O)c1cc(C(F)(F)F)ccc1C(=O)c1cnoc1C1CC1", "outcome": "inactive"}, {"smiles": "CC1(C)C(C=C(Cl)Cl)C1C(=O)OC(C#N)c1cccc(Oc2ccccc2)c1", "note": "(stereo not given)", "outcome": "inactive"}, {"smiles": "CCCCC(C#N)(Cn1cncn1)c1ccc(Cl)cc1", "note": "(stereo not given)", "outcome": "inactive"}, {"smiles": "C=C(C)CN(CC)c1c([N+](=O)[O-])cc(C(F)(F)F)cc1[N+](=O)[O-]", "outcome": "inactive"}, {"smiles": "Cn1c(-c2ccccc2)cc(-c2ccccc2)[n+]1C", "AC50": "8.08 µM (active)"}, {"smiles": "CCOc1cc(C(C)(C)C)ccc1C1COC(c2c(F)cccc2F)=N1", "note": "(stereo not given)", "outcome": "inactive"}, {"smiles": "CCCCOCN(C(=O)CCl)c1c(CC)cccc1CC", "outcome": "inactive"}, {"smiles": "Cc1cnc(C2=NC(C)(C(C)C)C(=O)N2)c(C(=O)O)c1", "note": "(stereo not given)", "outcome": "inactive"}, {"smiles": "COC(=O)NS(=O)(=O)c1ccc(N)cc1", "outcome": "inactive"}, {"smiles": "O=c1n(Cl)c(=O)n(Cl)c(=O)n1Cl", "outcome": "inactive"}, {"smiles": "COc1ccc(-c2ccccc2)cc1NNC(=O)OC(C)C", "AC50": "33.5 µM (active)"}, {"smiles": "CC(C)C1(C)N=C(c2ncccc2C(=O)O)NC1=O", "note": "(stereo not given)", "outcome": "inactive"}, {"smiles": "CCOC(=O)C(C)OC(=O)c1cc(Oc2ccc(C(F)(F)F)cc2Cl)ccc1[N+](=O)[O-]", "note": "(stereo not given)", "AC50": "3.51 µM (active)"}, {"smiles": "COC(=O)N(C(=O)N1CO[C@@]2(C(=O)OC)Cc3cc(Cl)ccc3C2=N1)c1ccc(OC(F)(F)F)cc1", "outcome": "inactive"}, {"smiles": "CC(C)Nc1nc(Cl)nc(NC(C)C)n1", "outcome": "inactive"}, {"smiles": "Nc1c(Cl)c(Cl)nc(C(=O)O)c1Cl", "outcome": "inactive"}, {"smiles": "OC(c1ccc(Cl)cc1)(c1ccc(Cl)cc1)C(Cl)(Cl)Cl", "AC50": "20 µM (active)"}, {"smiles": "CC1(C)C(C(=O)OC(C#N)c2cccc(Oc3ccccc3)c2)C1(C)C", "note": "(stereo not given)", "outcome": "inactive"}, {"smiles": "COCC(=O)N(c1c(C)cccc1C)C(C)C(=O)OC", "note": "(stereo not given)", "outcome": "inactive"}, {"smiles": "CSC(=O)c1c(C(F)F)nc(C(F)(F)F)c(C(=O)SC)c1CC(C)C", "AC50": "7.07 µM (active)"}]}]}
